# PubChem BioAssay (NCI)
# About 79,000 compounds went through this panel and 15% of them were active in at least one assay; those are over-represented in the sample as a whole. A number with no mark means an inactive call. Activity calls are given as the source filed them. No stated cut-off is given here; in the data, active means growth inhibition above about 70%; inactive means the rest.
# Experiments:
# [1] = NCI Yeast Anticancer Drug Screen. Data for the rad50 strain (AID 155);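 further: 0% = growth of vehicle-only cultures of the same strain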; settings: S. cerevisiae rad50 strain growth inhibition, hits give high values
# Summary of the method: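 Genetically altered yeast (DNA repair pathway); compound treatment; growth inhibition vs vehicle ctrl.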
# [2] = NCI Yeast Anticancer Drug Screen. Data for the mec2-1 strain (AID 157); settings: S. cerevisiae mec2-1 strain, hits give high values
# Summary of the method: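 Each compound was tested on mec2-1 yeast, a strain altered in DNA damage repair or cell cycle control. Growth inhibition is reported relative to vehicle.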
# [3] = NCI Yeast Anticancer Drug Screen. Data for the sgs1 mgt1 strain (AID 161);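 further: 0% = growth of cultures given vehicle only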; settings: S. cerevisiae sgs1 mgt1 strain, hits give high values
# Summary of the method: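 Mutant yeast exposed to compound; growth scored against vehicle-only wells.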
# [4] = NCI Yeast Anticancer Drug Screen. Data for the cln2 rad14 strain (AID 165);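 further: 0% = growth equal to vehicle treated cultures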; settings: S. cerevisiae cln2 rad14 strain, hits give high values
# Summary of the method: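 Test compounds were added to cln2 rad14 yeast cultures; inhibition of growth was then determined by comparison with vehicle treatment.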
# [5] = NCI Yeast Anticancer Drug Screen. Data for the bub3 strain (AID 167); settings: S. cerevisiae bub3 mutant strain, hits give high values
# Summary of the method: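 Yeast carrying a defined mutation is treated with each compound, and growth is compared with that of vehicle-exposed cells to give inhibition.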
# [6] = NCI Yeast Anticancer Drug Screen. Data for the mlh1 rad18 strain (AID 175); settings: S. cerevisiae mlh1 rad18 strain growth inhibition, hits give high values
# Summary of the method: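 Inhibition values reflect reduced growth of mutant yeast versus vehicle-treated controls following compound exposure; the mutations affect DNA damage repair.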
# [7] = at 5.0 µM (retest, dose inferred, filed as 0.5)
# [8] = at 50.0 µM (retest, dose inferred, filed as 5.0)
Compound,"growth inhibition [1, 7]","growth inhibition [1, 8]",growth inhibition ([1]; at 50.0 µM),"growth inhibition [2, 7] [%]","growth inhibition [2, 8]",growth inhibition ([2]; at 50.0 µM),"growth inhibition [3, 7] [%]","growth inhibition [3, 8]",growth inhibition ([3]; at 50.0 µM),"growth inhibition [4, 7] [%]","growth inhibition [4, 8]",growth inhibition ([4]; at 50.0 µM),"growth inhibition [5, 7]","growth inhibition [5, 8]",growth inhibition ([5]; at 50.0 µM),"growth inhibition [6, 7] [%]","growth inhibition [6, 8]",growth inhibition ([6]; at 50.0 µM)
COc1ccc2nc3c([N+](=O)[O-])ccc(NCCCN(C)C)c3c(N)c2c1,6%,86% (active),90.3% (active),9,70% (active),85.7% (active),24,75% (active),92.5% (active),16,50%,34.5%,-22%,85% (active),44.5%,-14,95% (active),88.6% (active)
Cc1ccc(O)c(-c2cscn2)c1,49%,68%,62.6%,39,60%,6.95%,15,22%,55.5%,65,72% (active),31.5%,46%,50%,48.5%,47,59%,85.7% (active)
OB1c2ccccc2CCc2ccccc21,-4%,99% (active),99.3% (active),-7,99% (active),99.5% (active),-4,99% (active),99.5% (active),-13,98% (active),96.6% (active),-25%,99% (active),99.2% (active),-2,99% (active),99% (active)
CC(C)C(O)C(C)C,5%,1%,83% (active),0,-3%,-2.45%,-1,0%,4.95%,4,-1%,17.1%,1%,-7%,13.7%,4,2%,49.5%
Cc1c(C[n+]2cc3ccccc3cc2/C=N/O)ccc2ccccc12,1%,31%,19.1%,3,39%,10.1%,2,31%,5.5%,-2,-6%,-3.1%,1%,19%,97.2% (active),1,37%,16.8%
C=C1CC2(C[C@@H](c3ccccc3)O[C@@H](c3ccccc3)C2)OC1=O (some centres not stated),20%,97% (active),95% (active),4,98% (active),94.6% (active),2,98% (active),94.5% (active),35,97% (active),90.5% (active),33%,98% (active),95.2% (active),15,98% (active),92.5% (active)
CC(=O)N(O)c1ccc2c(c1)Cc1cc(F)ccc1-2,75% (active),37%,97% (active),34,29%,94% (active),65,35%,97.1% (active),45,21%,92.5% (active),-14%,80% (active),97.8% (active),49,57%,96.5% (active)
CC(C)C1(Cl)CCC2C3(C)CCCC(C)(C(=O)O)C3CC(Cl)C2(Cl)C1Cl (configuration not stated),3%,75% (active),80.8% (active),5,78% (active),74.9% (active),17,61%,70% (active),-12,84% (active),95.8% (active),14%,79% (active),72.5% (active),-15,78% (active),86.7% (active)
Cc1cc(O)cc2c1c(=O)c1ccccc1n2C,15%,29%,39%,15,24%,24.5%,20,17%,11.4%,15,25%,1.8%,18%,25%,2.4%,23,34%,11.6%
CCCCCCCCCCCCNC(=O)NCC(OCC)OCC,-3%,96% (active),89.3% (active),2,97% (active),91.5% (active),13,95% (active),92.3% (active),28,95% (active),83.3% (active),12%,97% (active),91.8% (active),-19,96% (active),90.3% (active)
OCCCNc1nc2c(Cl)cc(Cl)cc2c2ccccc12,16%,49%,50%,6,28%,15.4%,8,30%,72.7% (active),-6,-16%,19.4%,-6%,-5%,76.2% (active),4,30%,92.8% (active)
CCOC(CN(C)C(=O)Nc1ccc(Cl)c(Cl)c1)OCC,-31%,52%,63.7%,2,61%,32.7%,-15,56%,58.6%,-17,45%,67.8%,-26%,71% (active),54.9%,-25,84% (active),38.7%
Nc1nc(=O)[nH]c([O-])c1N=O.Nc1nc(=O)[nH]c([O-])c1N=O.[Ag+].[Ag+],37%,-25%,96.8% (active),44,-8%,98.7% (active),63,-28%,92.9% (active),28,-17%,98.8% (active),76% (active),-28%,99.2% (active),36,-21%,96.9% (active)
COc1ccc2c(c1)CCc1c(-c3noc4c3CCc3cc(OC)ccc3-4)noc1-2,-7%,-15%,9.65%,5,19%,19%,4,-2%,-0.9%,11,9%,53.5%,-2%,2%,-7.75%,-2,10%,54.2%
Cc1ccsc1C(=S)Nc1ccc(Cl)c(/C=N/OC(C)C)c1,4%,15%,32%,9,14%,19.9%,7,31%,21.6%,2,17%,44.8%,13%,43%,23.1%,12,14%,55.2%
CC1(C)N([O-])[N+](=O)C1(Br)c1ccccc1 (configuration not stated),22%,99% (active),86.7% (active),17,100% (active),93.8% (active),-6,95% (active),92.6% (active),8,64%,90.2% (active),-24%,96% (active),87.5% (active),25,99% (active),84.5% (active)
ON(C(=Nc1ccc(Cl)cc1)c1ccccc1)c1ccccc1,-10%,98% (active),98% (active),7,99% (active),99.2% (active),-5,99% (active),99% (active),-11,98% (active),99.2% (active),7%,98% (active),98.8% (active),9,99% (active),99% (active)
COc1cc(C/C=C/c2ccccc2)c(OC)cc1O,18%,30%,63.6%,18,24%,61.7%,15,37%,54.4%,18,29%,76% (active),20%,29%,64.8%,17,35%,48.5%
CC(NC(=O)OCc1ccccc1)C(=O)NC(Cc1ccccc1)C(=O)OCc1ccccc1 (configuration not stated),1%,5%,-17.6%,37,2%,-5.05%,-2,-1%,22%,5,2%,36.6%,-3%,-7%,-4.4%,1,7%,6.45%
